Bioassay records from PubChem.
Most compounds without a hit are left out; they make up all but 19% or so of the library.
IL-1B inflam inh – inhibitors of inflammasome signaling (IL-1 beta secretion) | THP-1 LPS/ATP IL-1B secretion, AlphaLISA, 16 h; stronger effect = lower value | AID 743279 | activity change, % at 57.5 µM | 360,000 compounds, 4.7% hits; in the data active = activity change below about -50%; inconclusive = mostly about -30% to -49%
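THP-1 cells pretreated 1 hr with compounds (up to 57.5 uM final), then stimulated with LPS (250 ng/mL final) plus ATP (1.25 mM final); secreted IL-1B measured by AlphaLISA after 16 hr, decreased signal indicating inhibition.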
TDP1 cell noCPT – qHTS for Inhibitors of human tyrosyl-DNA phosphodiesterase 1 (TDP1): qHTS in cells in absence of CPT | Potency, µM (top dose mostly 46.2 µM), for inactives: top-dose activity change, negative = growth inhibition, most hits filed as inhibitors | DT40 Tdp1-/- hTDP1 cells, no CPT, ATP luminescence, 48 h | 420,000 compounds, 15% hits; note: potency is the fitted concentration of half-maximal effect; nearly all actives have a fitted effect of over 55% in size
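Stably hTDP1-transfected Tdp1-null chicken DT40 cells were treated with library compounds minus camptothecin and grown for at least 48 hr at 37 °C, after which cellular ATP was quantified by luminescence.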
HT1080NT lethal – kills 2HG-producing HT-1080-NT fibrosarcoma cells | AID 686970 | 360,000 compounds, 1.6% hits | Potency, µM (series often up to 46.1 µM), for the others: at the top dose activity, negative = less viability, most hits filed as cytotoxic | HT-1080-NT fibrosarcoma viability, CellTiter-Glo ATP luminescence, 48 h;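 note: NT is the 2HG producing partner of a matched IDH1 knockdown line; potency is the fitted concentration of half-maximal effect; 0% = DMSO-treated cells and -100% = media-only wells without cells; nearly all actives have a fitted effect of over 55% in size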
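Read-out is CellTiter-Glo luminescence after 10 minutes at room temperature, following 48 hours' compound treatment of HT-1080-NT cells (750 cells/well, RPMI, 5% FBS, 37 degrees C).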
HT1080 IDH1KD tx – HT-1080 IDH1 knockdown cell toxicity (counter line) | HT-1080 IDH1 knockdown viability, ATP luminescence, 48 h | 360,000 compounds, 2% hits | Potency, µM (series often up to 46.1 µM), inactives show top-dose activity, negative = toxicity, hits mostly cytotoxic | AID 686971;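 note: potency is the fitted concentration of half-maximal effect; 0% = DMSO wells and -100% = cell-free medium wells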
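CellTiter-Glo luminescence after 48 h compound exposure at 37 degrees C of IDH1-knockdown HT-1080 cells in 5% FBS RPMI. %Activity scaled between DMSO wells and cell-free media wells, with curves fitted and assigned curve classes.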
DT40 TDP1 CPT – DT40-hTDP1 cell growth loss with CPT | Potency, µM (doses to about 46.2 µM), for the others: top-dose activity change, negative = growth inhibition, most hits filed as inhibitors | chicken DT40 Tdp1-/-;hTDP1 cells + 20 nM CPT, ATP luminescence, 48 h | 420,000 compounds, 12% hits; note: potency is the fitted concentration of half-maximal effect; nearly all actives have a fitted effect of over 55% in size
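Chicken DT40 Tdp1-/- cells stably complemented with human TDP1 were seeded at 400 cells/well in medium containing 20 nM camptothecin, exposed to pin-transferred compounds, and grown at 37 °C for at least 48 hr. Viability was read as ATP luminescence.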
Starred values were filed as active, the others as inactive; ? = inconclusive; · = not tested or not shown; [ ] = another dose, or the depositor's remark. Unless noted, calls come from the whole dose curve; as a rule, active = well fitted curve in the direction sought with a large enough effect; inconclusive = small, poorly fitted or top-dose-only effect, or another doubt; inactive = no such curve, though single readings can be large; an effect the other way counts as inactive or inconclusive. Unless noted, % is set by controls: 0 for no effect and ±100 for the full control effect.

SMILES	IL-1B inflam inh	TDP1 cell noCPT	HT1080NT lethal	HT1080 IDH1KD tx	DT40 TDP1 CPT
COc1ccc(-c2cc3nc(C4CCN(C(=O)OC(C)(C)C)CC4)c(C(=O)Nc4cc(Cl)cc(Cl)c4)cn3n2)cc1	·	?	·	·	-35%
O=C(Nc1ccc(OCC(F)(F)C(F)F)c(C(F)(F)F)c1)c1ccccc1O	?	18µM*	16µM*	13µM*	?
CCOC(=O)c1c(C)oc2nc(C)nc(N3CCN(c4ccc(C(C)=O)cc4)CC3)c12	·	2.9µM*	·	·	5.8µM*
Cc1cccc(NC(=O)Cn2c(=O)n(Cc3ccccc3)c(=O)c3oc4ccccc4c32)c1C	·	3.3µM*	·	·	4.6µM*
COc1ccc(CNCc2ccc3c(c2)OCO3)cc1Br	-23	16µM*	2%	-2%	?
CCN(CC)C(=O)c1sc(NC(=O)c2cccnc2)c(C(=O)OC)c1C	22	-26%	5%	7%	0%
Cc1cnn2c(C3CC3)ccnc12	14	-1%	-14%	-14%	3%
COc1ccc(O)c(/C=N/NC(=O)c2ccc(OCc3cccc(Br)c3)cc2)c1	92	5.8µM*	1.6µM*	5.2µM*	4.6µM*
O=C(NCCc1nc2ccccc2n1Cc1ccc(F)cc1)c1ccco1	·	?	·	·	-10%
COc1ccc(-c2noc(CC(=O)Nc3cc(OC)ccc3OC)n2)cc1	·	16µM*	·	·	23µM*
Cc1ccc(S(=O)(=O)c2cc3c(=O)n4ccccc4nc3n(CCc3ccccc3)c2=N)cc1	6	16µM*	8%	6%	?
CCOC(=O)COc1ccc(S(=O)(=O)NCc2cccnc2)cc1	24	-6%	0%	13%	0%
COc1ccc(-c2cc3c(c4c2ccn4C)C2CCC3C2)cc1OC (stereo not given)	-23	26µM*	?	-27%	?
COc1ccccc1NC(=O)CS(=O)(=O)c1cn(CC(=O)N2CCOCC2)c2ccccc12	0	-25%	7%	12%	-7%
Cc1nc2ccc(S(=O)(=O)N(C)CC(=O)NCc3ccc(N(C)C)cc3)cc2s1	26	2%	-2%	21%	-28%
NC(c1ccccc1)c1csc(NC(=O)Nc2ccccc2Oc2ccccc2)n1 (stereo not given)	-11	15µM*	?	?	?
COC(=O)c1ccc(CNCC(=O)Nc2ccc(C(=O)OC)cc2)cc1	19	10%	0%	-2%	?
COc1ccccc1-c1ccc2ncnc(N3CCOCC3)c2c1	·	21µM*	·	·	18µM*
CC(NC(=O)CCC(=O)N1CCCCCC1)c1ccccc1 (stereo not given)	27	-8%	0%	0%	-4%
CCOc1ccc2oc(C(=O)N(C)CC(=O)Nc3ccc(OCC)c(OCC)c3)c(C)c2c1	-6	18µM*	0%	0%	?
COC(=O)C1(CC2CC(c3ccccc3)=NO2)CCN(C(=O)OC(C)(C)C)CC1 (stereo not given)	-9	21µM*	-5%	-2%	?
COc1ccc(CC2S/C(=N/N=C/c3ccc(O)cc3)NC2=O)cc1 (stereo not given)	4	-18%	-7%	-2%	5%
COC(=O)c1c(-c2cccs2)csc1NC(=O)c1ccc(C(C)(C)C)cc1	·	15µM*	·	·	16µM*
Cc1ccc(C(=O)N(CCN2CCCCC2)CC2CCCN(C3CCCC3)C2)s1 (stereo not given)	0	21µM*	?	-13%	?
CC1(C)c2ccccc2N2CCC(=O)NC21/C=C/c1ccco1 (stereo not given)	2	?	0%	2%	-4%
SMILES	IL-1B inflam inh	TDP1 cell noCPT	HT1080NT lethal	HT1080 IDH1KD tx	DT40 TDP1 CPT
CCC(=O)c1ccc(OCC(O)Cn2c(C)nc3ccccc32)cc1 (stereo not given)	24	18µM*	-1%	23µM*	18µM*
CCc1ccccc1NC(=O)CC(NCc1ccccc1)C(=O)O (stereo not given)	-14	-3%	1%	0%	13%
Cc1ccc(NS(=O)(=O)c2ccc(OCC(=O)NCc3ccccn3)cc2)cc1	11	4.6µM*	0%	2%	3.7µM*
O=C(Nc1ccc2nc(SCC(=O)N3CCc4ccccc43)sc2c1)c1cccc(F)c1	·	4.1µM*	·	·	3.7µM*
COc1ccc(-c2nc3ccc(C(=O)NCC(OC)OC)cc3nc2-c2ccc(OC)cc2)cc1	-16	8.2µM*	-16%	-15%	10µM*
O=C(CN1C(=O)c2cccnc2Oc2ccc(Cl)cc21)N1CCCC1	17	14%	-3%	1%	-14%
CCN(CC)c1ccc2cc(S(=O)(=O)c3ccc(C)cc3)c(=O)oc2c1	-4	?	15%	5%	?
CCOC(=O)Cc1cc(=O)n2[nH]cc(-c3cccc(Br)c3)c2n1	9	23µM*	-29%	?	?
O=C(Nc1ccc(Cl)c(Cl)c1)Nc1ccc(Br)cc1F	?	12µM*	?	16µM*	5.8µM*
Cc1nn(-c2ccccc2)c(Cl)c1/C=N/Nc1nc2ccccc2[nH]1	-5	-28%	?	?	?
COc1ccccc1-c1ccc2ncnc(NC3CCNCC3)c2c1	·	-29%	·	·	?
Cc1ccc(NS(=O)(=O)c2ccc(Cl)c(C(=O)O)c2)cc1S(=O)(=O)N1CCOCC1	-8	2%	1%	13%	-8%
COc1ccc2nc(SCC(=O)c3ccco3)[nH]c2c1	-8	-9%	2%	5%	0%
CCCn1c(NC(=O)c2ccc(F)cc2)nc2ccccc21	29	?	3%	0%	-18%
CCC1CCCCN1CCCNC(=O)C1CCN(c2nnc(-n3cccc3)s2)CC1 (stereo not given)	-4	2%	1%	8%	11%
CCc1ccc(-n2c(=O)c3ccccc3n(CC(=O)C(C)(C)C)c2=O)cc1	0	18µM*	2%	3%	?
CN1C2CCC1/C(=C\c1ccccc1)C(=O)/C2=C\c1ccccc1	-95*	6.5µM*	?	?	12µM*
COc1ccc(NC(=O)CC2SC(N3CCOCC3)=NC2=O)cc1OC (stereo not given)	6	29%	7%	2%	3%
O=C(CSCc1cccc(Br)c1)N=Nc1c(O)[nH]c2ccccc12	13	-26%	-2%	2%	-10%
COc1ccccc1/C=C/C(=O)NC(=S)Nc1ccccn1	16	-6%	7%	8%	-3%
Cc1onc(-c2ccccc2)c1C(=O)Nc1nnc(COc2ccc(Cl)cc2)s1	-13	8.2µM*	?	?	5.8µM*
